Measured values from PubChem BioAssay (EPA / NIEHS).
Where “and” joins values, the source holds several entries; their conditions need not be identical. Equal values may be shown once. Inconclusive results are not listed. Some structures have more than one record in an assay (separate samples or runs), and their calls can disagree. Calls of active or inactive are those of the source. The calls were made as follows, unless noted: active = hit-call score of the fitted dose curve at least 0.9, where 1 is the maximum; inconclusive = response in the unintended direction; inactive = score below 0.9.

Legend:
[1] = TOX21_p53_BLA_p4_viability: Viability Assessment in the Tox21 HCT-116 p53 Agonism Beta-lactamase Assay, Phase 4 (AID 2283597);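 also: hits lower the luminescence signal meaning cytotoxicity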
How it was run: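 Luminescent ATP readout (CellTiter-Glo, 30 min, room temperature) in the same wells as the p53 bla ratio. HCT116 cells were treated for 16 h at 37C with DMSO-dissolved compounds.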

[2] = target: Cellular tumor antigen p53 (Homo sapiens) (UniProt P04637); assay: TOX21_p53_BLA_p5_ratio: Tox21 HCT-116 p53 Agonism Beta-lactamase Assay, Ratio, Phase 5 (AID 2283599)
Cellular tumor antigen p53 (Homo sapiens), sequence (P04637 whole entry, looked up): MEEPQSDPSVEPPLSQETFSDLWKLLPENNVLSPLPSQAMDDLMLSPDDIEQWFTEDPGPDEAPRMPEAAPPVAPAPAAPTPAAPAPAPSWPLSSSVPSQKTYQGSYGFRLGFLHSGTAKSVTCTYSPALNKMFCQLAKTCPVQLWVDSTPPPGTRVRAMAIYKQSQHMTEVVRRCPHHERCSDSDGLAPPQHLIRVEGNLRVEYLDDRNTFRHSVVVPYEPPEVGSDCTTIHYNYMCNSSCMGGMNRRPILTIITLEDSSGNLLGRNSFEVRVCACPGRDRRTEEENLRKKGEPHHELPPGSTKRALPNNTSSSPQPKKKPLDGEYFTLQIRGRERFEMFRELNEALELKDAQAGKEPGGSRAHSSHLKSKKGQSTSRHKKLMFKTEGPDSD
How it was run: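 Beta-lactamase reporter ratio (blue 460 nm over green 530 nm, 405 nm excitation) after 2 h CCF4-AM loading, in HCT-116 cells exposed 16 h at 37 C to compounds pinned at 217-fold dilution. Increases relative to DMSO baseline scored.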

[3] = TOX21_p53_BLA_p5_viability: Viability Assessment in the Tox21 HCT-116 p53 Agonism Beta-lactamase Assay, Phase 5 (AID 2283600)
How it was run: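 Seeded cells (4000/well) settle 5 h before compound addition. Plates then incubate 16 h at 37C, receive FRET substrate for 2 h, and finally CellTiter-Glo, with luminescence measured after a 30 min room-temperature incubation.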

[4] = target: Cellular tumor antigen p53 (Homo sapiens) (UniProt P04637); assay: TOX21_p53_BLA_p4_ratio: Tox21 HCT-116 p53 Agonism Beta-lactamase Assay, Ratio, Phase 4 (AID 2283601)
How it was run: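 Signal is the blue/green (460nm/530nm) ratio of cleaved versus uncleaved CCF4-AM substrate, read after 2 h substrate loading. Cells were HCT116 carrying the p53-responsive beta-lactamase reporter, dosed 16 h at 37C, 5% CO2; CellTiter-Glo measured in parallel.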

[5] = Tanguay_ZF_120hpf_MORT_legacy: (Legacy) Oregon State University Tanguay Lab 120 Hour Post-fertilization zebrafish Assay for Mortality (AID 2283633);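 as to AC50: fitted as increase in binary mortality versus DMSO negative control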
How it was run: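 Single dechorionated Tropical 5D embryos were held with test chemical (0.64% DMSO final) from 6 to 120 hpf at 28C under foil. Deaths at 24 or 120 hpf were recorded as binary calls, analysed for increase over DMSO controls.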

[6] = Tanguay_ZF_120hpf_YSE_legacy: (Legacy) Oregon State University Tanguay Lab 120 Hour Post-fertilization zebrafish Assay for Yolk Sac Edema (AID 2283634);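 as to AC50: actives raise the incidence of yolk sac edema above the DMSO baseline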
How it was run: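 Single dechorionated embryos were held in sealed plates at 28C with test chemical (0.64% DMSO final) from 6 hpf until 120 hpf. Edema of the yolk sac was then recorded as a binary endpoint; non-mortality endpoints were skipped for dead embryos.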

[7] = Tanguay_ZF_120hpf_EYE_legacy: (Legacy) Oregon State University Tanguay Lab 120 Hour Post-fertilization zebrafish Assay for Eye Malformation (AID 2283636)
How it was run: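 Read-out is binary presence or absence of eye malformation, scored by brightfield microscopy at 120 hpf. Single larvae were exposed from 6 hpf in embryo medium containing 0.64% DMSO, with DMSO as baseline.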

[8] = Tanguay_ZF_120hpf_SNOU_legacy: (Legacy) Oregon State University Tanguay Lab 120 Hour Post-fertilization zebrafish Assay for Snout Malformation (AID 2283637)
How it was run: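 Snout malformation read as a yes/no call on brightfield images of 120 hpf larvae (Tropical 5D strain). Static exposure began at 6 hpf on dechorionated embryos in 0.64% DMSO, with gain of signal analysed versus DMSO controls.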

[9] = Tanguay_ZF_120hpf_JAW_legacy: (Legacy) Oregon State University Tanguay Lab 120 Hour Post-fertilization zebrafish Assay for Jaw Malformation (AID 2283638);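 as to AC50: active means more embryos with jaw malformation than DMSO controls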
How it was run: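 Wild-type 5D embryos, chorion removed at 4 hpf, dosed singly from 6 hpf; 28C static, sealed, foil-covered, to 120 hpf. Endpoint: jaw defect yes/no (brightfield); mortality excludes scoring.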

[10] = Tanguay_ZF_120hpf_OTIC_legacy: (Legacy) Oregon State University Tanguay Lab 120 Hour Post-fertilization zebrafish Assay for Otic Vesicle Malformation (AID 2283639)
How it was run: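 Embryos from 5D wild-type adults exposed in plates; DMSO 0.64% v/v final. Sealed, light-protected, 28C, static to 120 hpf. Otic vesicle malformation recorded as binary endpoint; gain-of-signal fitted vs DMSO.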

[11] = Tanguay_ZF_120hpf_PE_legacy: (Legacy) Oregon State University Tanguay Lab 120 Hour Post-fertilization zebrafish Assay for Pericardial Edema (AID 2283640);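 as to AC50: potency for increased incidence of pericardial edema versus DMSO baseline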
How it was run: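 Zebrafish larvae are exposed from early development to 120 hpf at 28C, with 0.64% DMSO final. Each surviving larva receives a yes/no pericardial edema call by brightfield imaging, analysed relative to the DMSO baseline.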

[12] = Tanguay_ZF_120hpf_BRAI_legacy: (Legacy) Oregon State University Tanguay Lab 120 Hour Post-fertilization zebrafish Assay for Brain Malformation (AID 2283641)
How it was run: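 Static exposure of staged wild-type embryos until 120 hpf, kept at 28C with light excluded and final DMSO of 0.64% (vol/vol). Presence or absence of brain malformation was noted under brightfield; mortality precluded scoring.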

[13] = Tanguay_ZF_120hpf_SOMI_legacy: (Legacy) Oregon State University Tanguay Lab 120 Hour Post-fertilization zebrafish Assay for Somite Malformation (AID 2283647)
How it was run: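 Somitogenesis defects are recorded as binary calls in whole larvae at 120 hpf after continuous static chemical exposure starting at 6 hpf in dechorionated 5D embryos. DMSO serves as negative control and baseline.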

[14] = Tanguay_ZF_120hpf_PFIN_legacy: (Legacy) Oregon State University Tanguay Lab 120 Hour Post-fertilization zebrafish Assay for Pectoral Fin Malformation (AID 2283648);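 also: each larva judged yes or no for fin defect by brightfield with dead larvae skipped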
How it was run: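 5D WT zebrafish; pronase dechorionation 4 hpf; 1 embryo/well at 6 hpf; static exposure to 120 hpf, 28C, sealed, foil-covered; final DMSO 0.64% v/v; 5 uM trimethyltin chloride positive control; fin defect scored yes/no.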

[15] = Tanguay_ZF_120hpf_CFIN_legacy: (Legacy) Oregon State University Tanguay Lab 120 Hour Post-fertilization zebrafish Assay for Caudal Fin Malformation (AID 2283649)
How it was run: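 Single dechorionated 5D wild-type embryos are dosed at 6 hpf (final DMSO 0.64%) and held statically at 28C. Caudal fin malformation is recorded as present or absent at 120 hpf under brightfield, excluding dead embryos.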

[16] = Tanguay_ZF_120hpf_PIG_legacy: (Legacy) Oregon State University Tanguay Lab 120 Hour Post-fertilization zebrafish Assay for Pigmentation Malformation (AID 2283650);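 also: dechorionated Tropical 5D zebrafish embryos exposed singly from 6 to 120 hpf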
How it was run: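 Pronase dechorionation at 4 hpf; embryos plated at 6 hpf, one per well; static exposure, sealed and foil-covered, 28C, to 120 hpf; pigmentation read by brightfield, binary; DMSO 0.64% baseline, 5uM trimethyltin chloride positive control.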

[17] = Tanguay_ZF_120hpf_CIRC_legacy: (Legacy) Oregon State University Tanguay Lab 120 Hour Post-fertilization zebrafish Assay for Circulatory Malformation (AID 2283651)
How it was run: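 Read-out: presence or absence of circulatory malformation at 120 hpf, scored by brightfield microscopy, fitted in the gain-of-signal direction against DMSO baseline. Wild-type 5D larvae were exposed from 6 hpf after enzymatic chorion removal.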

[18] = Tanguay_ZF_120hpf_AXIS_legacy: (Legacy) Oregon State University Tanguay Lab 120 Hour Post-fertilization zebrafish Assay for Body Axis Malformation (AID 2283635)
How it was run: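 Each dechorionated embryo was exposed alone from 6 hpf, with DMSO at 0.64% (vol/vol) and trimethyltin chloride 5 uM as positive control. Axis malformation was recorded at 120 hpf unless the embryo had died.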

[19] = read-out: solute carrier (SLC22A6), SLC22A6 (gene 9356); assay: LTEA_HepaRG_SLC22A6: Life Technologies and Expression Analysis (LTEA) Assay for solute carrier (SLC22A6) using HepaRG (AID 2283653; active = hit-call score of the fitted dose curve at least 0.9, where 1 is the maximum; inactive = score below 0.9); settings: mRNA level, 48 h; actives raise or lower the signal
How it was run: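 Gene-expression endpoint in HepaRG hepatic cells: duplicate 8-point concentration-response, highest 100 uM, 48 h treatment in serum-free medium with 0.5% DMSO. SLC22A6 expression measured by qRT-PCR, normalised to ACTB/GAPDH/POLR2A.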

Measured: AC50

O=C(O)C1(C(=O)Nc2ccc(Cl)cc2Cl)CC1
active: [4] 46.1 µM | [6] 32.3 µM | [11] 41.9 µM
inactive: [1] | [2] | [3] | [5] | [7] | [8] | [9] | [10] | [12] | [13] | [14] | [15] | [16] | [17]

Cc1nn(C)c(Oc2ccccc2)c1C=NOCc1ccc(C(=O)OC(C)(C)C)cc1
inactive: [1] | [2] | [3] | [4] | [6] | [8] | [9] | [10] | [11] | [12] | [13] | [14] | [15] | [16] | [17]
active: [5] 3.26 µM

CCSC(=O)N(CC(C)C)CC(C)C
inactive: [1] | [2] | [4] | [5] | [6] | [7] | [8] | [9] | [10] | [11] | [12] | [13] | [14] | [15] | [16]

C[C@]12CC[C@@H]3c4ccc(O)cc4C[C@@H](CCCCCCCCCS(=O)CCCC(F)(F)C(F)(F)F)[C@H]3[C@@H]1CC[C@@H]2O (some centres not stated)
inactive: [1] | [2] | [3] | [4] | [5] | [6] | [18] | [7] | [8] | [9] | [10] | [12] | [13] | [14] | [16] | [17]

CC(=O)[C@H]1CC[C@H]2[C@@H]3CCC4=CC(=O)CC[C@]4(C)[C@H]3CC[C@]12C
inactive: [1] | [2] | [3] | [4] | [5] | [6] | [8] | [9] | [10] | [11] | [12] | [13] | [14] | [15] | [16] | [17]

CN(C)C(=O)Nc1ccc(Cl)c(Cl)c1
inactive: [1] | [2] | [3] | [4] | [5] | [6] | [8] | [10] | [11] | [12] | [13] | [14] | [15] | [16] | [17] | [19]

O=C(Nc1ccc([N+](=O)[O-])cc1Cl)c1cc(Cl)ccc1O
active: [1] 235 nM and 92 nM | [2] 315 nM and 320 nM | [3] 174 nM | [4] 0.317 µM
inactive: [3] | [4] | [5] | [6] | [18] | [8] | [9] | [10] | [11] | [14] | [15] | [16]

CC(C)(c1ccc(O)cc1)c1ccc(O)cc1
inactive: [1] | [2] | [3] | [4] | [5] | [9] | [10] | [12] | [13] | [14] | [15] | [17]
active: [1] 85.1 µM | [4] 75.9 µM | [5] 16.4 µM | [6] 41.7 µM and 25.2 µM and 38.1 µM | [8] 46.9 µM and 47.9 µM and 37.4 µM | [9] 41.7 µM and 36.1 µM | [10] 40.5 µM and 37.7 µM | [11] 43.3 µM and 34.9 µM | [12] 41.6 µM and 39.4 µM | [13] 44.3 µM and 36.4 µM | [14] 29.8 µM and 37.2 µM | [15] 35.2 µM | [16] 42 µM and 36.8 µM | [17] 36.7 µM

c1ccc(Nc2ccccc2)cc1
active: [5] 26.2 µM | [6] 12.2 µM | [8] 36.6 µM | [9] 20.7 µM | [11] 36.1 µM | [12] 10.2 µM
inactive: [1] | [2] | [3] | [4] | [13] | [14] | [15] | [16]

C[C@]12C[C@H](O)[C@H]3[C@@H](CCC4=CC(=O)CC[C@@]43C)[C@@H]1CC[C@@H]2C(=O)CO
inactive: [1] | [2] | [4] | [5] | [6] | [8] | [9] | [10] | [11] | [13] | [15] | [16] | [17]

O=C(O)c1ccccc1
inactive: [1] | [2] | [3] | [4] | [5] | [6] | [8] | [9] | [10] | [11] | [12] | [13] | [14] | [15] | [16] | [17] | [19]
